Measurements published in PubChem BioAssay AID2690 (NMMLSC, 2010).
The campaign covered roughly 330,000 compounds. About 590 (0.18%) were called active. The list comes from a sample in which actives are over-represented; it also holds similar structures and randomly drawn compounds. Values without a mark were called inactive.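 How the source made its calls: active means superoxide response under a set limit, about three screen SD below normal (cut at about 65% in these data); inactive means the rest.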

Test: yeast aging ROS inhibitors as calorie-restriction mimetics – HTS, primary screen (AID 2690);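 further: yeast aged for seven days with compound at 30 °C before DHE staining; 100% = average MFI of all compound-treated wells on the plate with controls excluded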
Details: S. cerevisiae aged cells, superoxide DHE fluorescence; at 10 µM; stronger effect = lower value

Row | SMILES | superoxide response (% of plate mean)
1 | CNCC[C@H](Oc1ccc(C(F)(F)F)cc1)c1ccccc1 | 88.9%
2 | Cc1cc(C)cc(NC(=S)NC2CC3CCCC(C2)N3Cc2cccs2)c1 (stereo not given) | 101%
3 | O=C(CCNS(=O)(=O)c1ccccc1)Nc1ccc(Cl)cc1C(=O)c1ccccc1 | 83.2%
4 | CN1CCN(C(=S)SCC(=O)Nc2ccc(Cl)cc2C(=O)c2ccccc2)CC1 | 63.3% (active)
5 | O=C(COC(=O)c1ccccc1)Nc1ccc(Cl)cc1C(=O)c1ccccc1 | 104%
